Test [1] is described as follows: ATG_CRE_CIS: Attagene CIS-FACTORIAL HepG2 Assay for human cAMP Responsive Element (CRE) binding protein 3 (AID 2282926). The following applies: HepG2 CRE cis-reporter, Attagene multiplexed mRNA; actives raise or lower the signal. The procedure, abridged: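 Induced reporter mRNA from a CRE cis element, measured in HepG2 among many multiplexed units at 24 h. Detection used RT-PCR plus capillary electrophoresis of fluorescent fragments; DMSO served as negative control.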

Test [2] deals with CCAAT/enhancer-binding protein beta (Homo sapiens) (UniProt P17676). As to the kind of experiment: ATG_C_EBP_CIS: Attagene CIS-FACTORIAL HepG2 Assay for human CCAAT/Enhancer Binding Protein (C/EBP) beta (AID 2282927). The following applies: HepG2 Attagene cis-factorial transcription factor reporter; actives raise or lower the signal. Summed up:
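Following a 24 h incubation with test chemical, transfected HepG2 cells yielded RNA whose reporter transcripts were quantified by RT-PCR and fluorescent capillary electrophoresis, with DMSO serving as baseline for bidirectional fitting.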

The nature of test [3]: ATG_CMV_CIS: Attagene CIS-FACTORIAL HepG2 Assay for human CMV (Internal Marker) (AID 2282928).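 Further: endpoint acts as a background internal control marker rather than a target.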 The following applies: HepG2 CMV promoter reporter, transcription factor profiling; actives raise or lower the signal. Summed up:
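24 h chemical treatment, HepG2 with transient multi-reporter transfection; RNA → oligo(dT) RT → PCR → 6-FAM extension → HpaI digest → CE fluorescence. Bidirectional fit, DMSO negative control.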

In test [4] the target is Aryl hydrocarbon receptor (Homo sapiens) (UniProt P35869). As to the kind of experiment: ATG_Ahr_CIS: Attagene CIS-FACTORIAL HepG2 Assay for human Aryl Hydrocarbon Receptor (Ahr) (AID 2282930). The following applies: HepG2 AhR cis-factorial reporter transcription; actives raise or lower the signal. Summed up:
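Values derive from bidirectional fitting against DMSO negative control. Underlying signal: cis-element reporter mRNA in transiently transfected HepG2, harvested 24 h post-dose and measured by RT-PCR plus capillary electrophoresis.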

The nature of test [5]: ATG_AP_1_CIS: Attagene CIS-FACTORIAL HepG2 Assay for human Activator Protein 1 (AP-1) (AID 2282931). The following applies: HepG2 Attagene cis-factorial AP-1 reporter mRNA; actives raise or lower the signal. Summed up: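 Transient MRTU transfection of HepG2 → 24 h chemical treatment → RNA isolation, RT-PCR, 6-FAM labelling, HpaI digest → capillary electrophoresis. Fit: bidirectional, DMSO negative control.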

Test [6] is described as follows: ATG_AP_2_CIS: Attagene CIS-FACTORIAL HepG2 Assay for human Activator Protein 2 (AP-2) (AID 2282932). The following applies: HepG2 AP-2 cis-reporter, Attagene transcription factor profiling; actives raise or lower the signal. The procedure, abridged: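 Assay in transfected HepG2 with promoter-regulated reporters, 24 h incubation after dosing. Signal is reporter mRNA fluorescence (RT-PCR, capillary electrophoresis), analysed for both increases and decreases relative to DMSO controls.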

A short description of test [7]: ATG_BRE_CIS: Attagene CIS-FACTORIAL HepG2 Assay for human Bone Morphogenetic Protein (BMP) Response Element (BRE) (AID 2282933). The following applies: HepG2 BMP response element reporter, Attagene transcription factor profiling; actives raise or lower the signal. Summed up: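 HepG2 cells transiently transfected with multiplexed cis-element reporter units were dosed with chemical for 24 h. Reporter mRNA was measured by RT-PCR with fluorescent labelling, HpaI digestion and capillary electrophoresis; bidirectional fitting relative to DMSO.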

In test [8] the target is Retinoic acid receptor alpha (Homo sapiens) (UniProt P10276). As to the kind of experiment: ATG_DR5_RAR_CIS: Attagene CIS-FACTORIAL HepG2 Assay for human Retinoic Acid Receptor Alpha (RARE), DR5 submotif (AID 2282934). The following applies: HepG2 Attagene cis-factorial RARE DR5 reporter, mRNA; actives raise or lower the signal. Summed up: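 Endpoint fitted in both directions relative to DMSO as negative control. It reflects DR5 cis-element reporter mRNA induction in transiently transfected HepG2 cells, measured 24 h after dosing through RT-PCR and fluorescent capillary electrophoresis.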

Test [9] deals with Transcription factor E2F1 (Homo sapiens) (UniProt Q01094). As to the kind of experiment: ATG_E2F_CIS: Attagene CIS-FACTORIAL HepG2 Assay for human E2F Transcription Factor 1 (AID 2282935). The following applies: HepG2 Attagene cis-reporter, E2F reporter RNA transcripts; actives raise or lower the signal. Summed up: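 In this cis-factorial format, endogenous factor activity drives transfected reporters in HepG2; transcripts collected at 24 h are quantified by fluorescence after RT-PCR and capillary separation.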

Test [10] is described as follows: ATG_E_Box_CIS: Attagene CIS-FACTORIAL HepG2 Assay for human Enhancer Box (E-box) (AID 2282936). The following applies: HepG2 E-box cis-reporter transcription, actives raise or lower the signal. The procedure, abridged: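 Measured 24 h post-dosing in HepG2 cells transfected with multiple cis-regulated reporter units, signal being reporter mRNA induction detected by fluorescent RT-PCR with capillary electrophoresis; gain or loss fitted against DMSO.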

The nature of test [11]: ATG_EGR_CIS: Attagene CIS-FACTORIAL HepG2 Assay for human Early Growth Response 1 (EGR1) (AID 2282938). The following applies: HepG2 Attagene CIS-FACTORIAL EGR reporter mRNA; actives raise or lower the signal. Summed up:
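Transient transfection of human HepG2 with multiple cis-regulated reporter units, chemical exposure 24 h, total RNA isolated. Reverse transcription, PCR, fluorescent labelling and capillary electrophoresis quantify reporter transcripts; activity fitted bidirectionally against DMSO.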

Test [12] is described as follows: ATG_M_19_CIS: Attagene CIS-FACTORIAL HepG2 Assay for M19 Transcription Factor (Internal Marker) (AID 2282939). The following applies: HepG2 Attagene CIS-FACTORIAL M19 internal marker reporter; actives raise or lower the signal. Summed up:
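HepG2 cells transiently transfected with cis-regulated multiple reporter transcription units were dosed for 24 h; reporter mRNA was quantified by RT-PCR, 6-FAM primer-extension labelling, HpaI digestion and capillary electrophoresis, with bidirectional fitting against DMSO baseline.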

Test [13] can be described thus: ATG_Ets_CIS: Attagene CIS-FACTORIAL HepG2 Assay for human Erythroblast Transformation Specific (ETS) (AID 2282941). The following applies: HepG2 ETS cis-reporter transcription, actives raise or lower the signal. The procedure, abridged:
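Cis-regulated reporter mRNA induction in HepG2 (transient transfection), 24 h exposure, RT-PCR plus capillary electrophoresis detection; DMSO serves as negative control and baseline.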

The target of test [14] is Hepatocyte nuclear factor 3-beta (Homo sapiens) (UniProt Q9Y261). As to the kind of experiment: ATG_FoxA2_CIS: Attagene CIS-FACTORIAL HepG2 Assay for human Forkhead box A2 (FOXA2) (AID 2282942). The following applies: HepG2 cis-reporter transcription factor activity, 24 h; actives raise or lower the signal. The procedure, abridged:
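Transient MRTU transfection of HepG2 liver cells; 24 h treatment; total RNA → oligo(dT) RT → PCR → FAM primer extension → HpaI cut → CE. Bidirectional fit vs DMSO.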

The nature of test [15]: ATG_FoxO_CIS: Attagene CIS-FACTORIAL HepG2 Assay for human Forkhead box O (FoxO) (AID 2282943). The following applies: HepG2 Attagene cis-reporter, FoxO element, mRNA; actives raise or lower the signal. The procedure, abridged: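 Values reflect reporter mRNA induction or loss in HepG2 cells 24 h post-dosing, fitted bidirectionally with DMSO as negative control and baseline. Detection used RT-PCR and fluorescence capillary electrophoresis.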

A short description of test [16]: ATG_GATA_CIS: Attagene CIS-FACTORIAL HepG2 Assay for human GATA Binding Protein (AID 2282944). The following applies: HepG2 GATA cis-element reporter, Attagene multiplex mRNA; actives raise or lower the signal. The procedure, abridged:
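HepG2 cells transiently transfected with multiplexed cis-element reporter units reflecting endogenous transcription factor activity; reporter mRNA measured after 24 h dosing by RT-PCR, 6-FAM labeling, HpaI digestion and capillary electrophoresis. Bidirectional fitting versus DMSO baseline.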

The nature of test [17]: ATG_GLI_CIS: Attagene CIS-FACTORIAL HepG2 Assay for human Zinc Finger Protein GLI1 (AID 2282945). The following applies: HepG2, Attagene cis-factorial reporter mRNA, GLI element; actives raise or lower the signal. The procedure, abridged:
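HepG2 cells transiently transfected with cis-promoter multiplexed reporter units report endogenous transcription factor activity. After 24 h chemical exposure, reporter mRNA was quantified by RT-PCR, 6-FAM labelling, HpaI digestion and capillary electrophoresis, with bidirectional fitting against DMSO.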

In test [18] the target is Bile acid receptor (Homo sapiens) (UniProt Q96RI1). As to the kind of experiment: ATG_IR1_CIS: Attagene CIS-FACTORIAL HepG2 Assay for human Nuclear Receptor Subfamily 1 Group H Member 4 (NR1H4), IR1 submotif (AID 2282946). The following applies: IR1 reporter transcription, actives raise or lower the signal. The procedure, abridged: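 Readout: reporter transcript levels by RT-PCR with fluorescent capillary electrophoresis, from HepG2 cells transiently transfected with multiplexed cis-regulated reporters and dosed 24 h. Gain- or loss-of-signal fitted versus DMSO negative control.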

A short description of test [19]: ATG_DR4_LXR_CIS: Attagene CIS-FACTORIAL HepG2 Assay for human Liver X Receptor (LXR), DR4 submotif (AID 2282929). The following applies: HepG2 Attagene DR4 cis-reporter, mRNA transcription; actives raise or lower the signal. Summed up: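 HepG2, transient MRTU transfection, cis-element (DR4) promoter; 24 h compound exposure; total RNA → oligo(dT) RT → PCR → 6-FAM primer extension → HpaI cut → CE. Gain/loss vs DMSO, bidirectional fit.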

Test [20] in a line: ATG_M_61_CIS: Attagene CIS-FACTORIAL HepG2 Assay for M61 Transcription Factor (Internal Marker) (AID 2282937). The following applies: HepG2 Attagene CIS-FACTORIAL M61 internal marker reporter; actives raise or lower the signal. Summed up: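 Human liver HepG2, transient MRTU transfection (cis promoter elements), 24 h compound. Total RNA → oligo(dT) RT → PCR → FAM label → HpaI → CE. Internal background marker; bidirectional fitting, DMSO = baseline.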

Molecules are shown by their SMILES. Active and inactive are the calls of the source. How the source made its calls: active means hit-call score of the fitted dose curve at least 0.9, where 1 is the maximum; inactive means score below 0.9.

Sequence of Transcription factor E2F1 (Homo sapiens) (Q01094 whole entry, looked up): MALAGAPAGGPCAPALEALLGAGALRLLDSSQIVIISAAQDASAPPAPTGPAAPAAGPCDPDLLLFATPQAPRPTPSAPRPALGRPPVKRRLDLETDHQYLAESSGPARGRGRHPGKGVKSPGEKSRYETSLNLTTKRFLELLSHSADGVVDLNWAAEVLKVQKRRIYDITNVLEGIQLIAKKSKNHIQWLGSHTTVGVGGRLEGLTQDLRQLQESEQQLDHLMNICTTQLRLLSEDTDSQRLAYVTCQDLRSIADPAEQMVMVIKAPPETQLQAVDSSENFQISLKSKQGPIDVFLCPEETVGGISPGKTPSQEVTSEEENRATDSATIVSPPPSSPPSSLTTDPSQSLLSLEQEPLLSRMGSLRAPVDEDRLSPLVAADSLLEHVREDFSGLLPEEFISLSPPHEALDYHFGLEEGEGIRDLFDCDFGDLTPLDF
Sequence of CCAAT/enhancer-binding protein beta (Homo sapiens) (P17676 whole entry, looked up): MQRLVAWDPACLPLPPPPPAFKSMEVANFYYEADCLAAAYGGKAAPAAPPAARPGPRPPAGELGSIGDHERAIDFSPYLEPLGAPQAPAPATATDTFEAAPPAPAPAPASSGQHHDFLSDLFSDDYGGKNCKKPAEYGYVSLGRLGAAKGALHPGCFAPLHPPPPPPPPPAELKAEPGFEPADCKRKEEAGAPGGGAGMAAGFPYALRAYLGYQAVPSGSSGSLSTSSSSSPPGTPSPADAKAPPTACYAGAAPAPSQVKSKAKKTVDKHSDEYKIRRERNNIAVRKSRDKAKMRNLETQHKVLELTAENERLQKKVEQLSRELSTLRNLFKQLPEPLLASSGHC
Sequence of Hepatocyte nuclear factor 3-beta (Homo sapiens) (Q9Y261 whole entry, looked up): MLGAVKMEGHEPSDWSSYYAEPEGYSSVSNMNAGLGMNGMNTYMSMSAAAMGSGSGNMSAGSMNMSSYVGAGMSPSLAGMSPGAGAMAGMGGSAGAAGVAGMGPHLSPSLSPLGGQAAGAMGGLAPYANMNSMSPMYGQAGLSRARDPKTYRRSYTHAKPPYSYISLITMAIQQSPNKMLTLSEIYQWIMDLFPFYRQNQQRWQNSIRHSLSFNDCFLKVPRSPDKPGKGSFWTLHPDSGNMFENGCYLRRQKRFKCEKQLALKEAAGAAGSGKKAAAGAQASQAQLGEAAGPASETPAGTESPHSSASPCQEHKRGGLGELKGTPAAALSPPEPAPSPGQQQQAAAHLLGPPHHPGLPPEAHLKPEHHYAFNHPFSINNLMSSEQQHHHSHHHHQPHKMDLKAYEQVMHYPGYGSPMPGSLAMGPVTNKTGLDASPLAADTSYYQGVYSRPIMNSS
Sequence of Retinoic acid receptor alpha (Homo sapiens) (P10276 whole entry, looked up): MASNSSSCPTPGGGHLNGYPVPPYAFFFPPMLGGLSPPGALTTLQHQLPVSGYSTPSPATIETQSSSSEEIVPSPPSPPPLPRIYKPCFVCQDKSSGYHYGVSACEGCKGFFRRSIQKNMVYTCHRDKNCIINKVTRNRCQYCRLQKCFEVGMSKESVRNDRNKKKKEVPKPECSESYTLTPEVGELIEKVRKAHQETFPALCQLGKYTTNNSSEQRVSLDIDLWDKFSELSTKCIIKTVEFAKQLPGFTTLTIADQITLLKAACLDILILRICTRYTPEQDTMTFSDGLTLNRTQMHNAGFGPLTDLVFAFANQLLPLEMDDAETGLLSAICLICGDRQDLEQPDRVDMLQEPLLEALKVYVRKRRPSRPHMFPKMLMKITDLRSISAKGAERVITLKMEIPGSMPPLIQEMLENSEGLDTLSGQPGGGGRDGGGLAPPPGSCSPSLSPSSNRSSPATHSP
Sequence of Bile acid receptor (Homo sapiens) (Q96RI1 whole entry, looked up): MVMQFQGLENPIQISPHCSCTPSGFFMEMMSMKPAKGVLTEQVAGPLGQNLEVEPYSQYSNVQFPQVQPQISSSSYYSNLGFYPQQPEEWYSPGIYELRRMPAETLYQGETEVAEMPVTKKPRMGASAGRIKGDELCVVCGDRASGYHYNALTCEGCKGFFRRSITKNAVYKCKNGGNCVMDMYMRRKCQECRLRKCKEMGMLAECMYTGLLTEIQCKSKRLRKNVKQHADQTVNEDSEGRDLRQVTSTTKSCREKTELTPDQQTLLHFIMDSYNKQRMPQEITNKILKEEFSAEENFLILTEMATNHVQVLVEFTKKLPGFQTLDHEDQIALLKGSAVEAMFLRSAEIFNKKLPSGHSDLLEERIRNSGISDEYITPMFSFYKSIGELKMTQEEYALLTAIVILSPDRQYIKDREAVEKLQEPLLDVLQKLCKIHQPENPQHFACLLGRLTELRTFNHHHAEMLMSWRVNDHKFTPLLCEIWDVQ
Sequence of Aryl hydrocarbon receptor (Homo sapiens) (P35869 whole entry, looked up): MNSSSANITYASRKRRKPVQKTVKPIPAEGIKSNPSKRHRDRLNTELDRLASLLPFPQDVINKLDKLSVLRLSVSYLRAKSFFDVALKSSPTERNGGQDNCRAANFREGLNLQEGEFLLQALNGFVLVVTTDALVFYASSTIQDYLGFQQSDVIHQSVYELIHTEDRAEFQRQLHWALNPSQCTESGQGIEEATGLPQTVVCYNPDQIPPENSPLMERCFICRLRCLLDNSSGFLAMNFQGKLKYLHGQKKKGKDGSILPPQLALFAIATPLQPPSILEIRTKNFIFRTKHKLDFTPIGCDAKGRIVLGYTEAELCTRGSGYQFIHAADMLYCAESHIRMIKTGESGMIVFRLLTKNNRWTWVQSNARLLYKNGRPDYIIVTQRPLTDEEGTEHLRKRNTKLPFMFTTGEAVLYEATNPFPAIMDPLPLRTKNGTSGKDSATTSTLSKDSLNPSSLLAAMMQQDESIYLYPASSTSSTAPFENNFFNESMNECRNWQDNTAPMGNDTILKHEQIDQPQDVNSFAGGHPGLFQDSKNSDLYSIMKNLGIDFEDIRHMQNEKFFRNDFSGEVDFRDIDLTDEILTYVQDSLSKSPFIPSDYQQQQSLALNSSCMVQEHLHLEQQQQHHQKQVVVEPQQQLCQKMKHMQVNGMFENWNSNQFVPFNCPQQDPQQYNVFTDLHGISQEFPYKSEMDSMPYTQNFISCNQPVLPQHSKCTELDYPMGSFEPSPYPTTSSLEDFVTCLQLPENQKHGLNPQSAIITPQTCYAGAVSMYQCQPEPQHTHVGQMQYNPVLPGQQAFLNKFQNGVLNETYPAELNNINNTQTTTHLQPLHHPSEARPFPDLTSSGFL

With `CCC(C)c1cc([N+](=O)[O-])cc([N+](=O)[O-])c1OC(=O)OC(C)C` (stereo not drawn), the molecule was called inactive in [1], in test [3], in test [4], in test [8], in test [9] and in [12]. In addition, the AC50 (commonly the concentration giving half of the maximal activity seen) is 49.1 µM (active) in [2]; 25.8 µM (active) in test [5]; 39.7 µM (active) in test [6]; 100 µM (active) in test [7]; 100 µM (active) in test [10]; 26.5 µM (active) in test [11]. The AC50 in [13] is 26.1 µM (active); in [14], 62.6 µM (active); in [15], 164 µM (active); in test [16] it was 24.1 µM (active); in [17], 27.1 µM (active); in test [18], 27.4 µM (active).

`CCCCCCCCc1ccc(S(=O)(=O)O)cc1`: the AC50 in test [1] was 19.7 µM (active); in test [19] it was 42.1 µM (active); in [9] it was 155 µM (active); in test [10] it was 159 µM (active); in test [20], 155 µM (active); in [12], 157 µM (active). The concentration at half-maximal activity (AC50) in test [13] is 156 µM (active); in test [15] it was 159 µM (active); in test [16] it was 99.5 µM (active); in [17], 168 µM (active); in test [18], 175 µM (active). Moreover, the result in test [2], in test [3], in [5], in test [6], in test [7] and in test [11] was inactive. For the same molecule, in test [14], the outcome was inactive.

As to `COC(=O)c1cccnc1`, the result in test [1], in test [2], in [3], in test [4], in test [5] and in test [6] was inactive. The molecule was classed as inactive in test [7], in [8], in [9], in test [10], in test [20] and in [11]. Further, the outcome in [12], in [13], in test [14], in test [15] and in [16] was inactive.
